An excerpt weighted towards active compounds, which were near 1.6% of everything screened.
p53ts 32C tox: qHTS Screen for Compounds that Selectively Target Cancer Cells with p53 Mutations: Cytotoxicity of p53ts Cells at the Permissive Temperature; H1299-p53A138V at 32C, ATP luminescence viability, 24 h; Potency, µM (highest dose often 46.1 µM), for inactives: at the highest dose activity change, negative = cytotoxicity, most hits filed as cytotoxic; hit rate 0.93% among 130,000; AID 924, 2007;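 also: 0% = DMSO and -100% = full killing by reference compound; nearly all actives have a fitted effect of over 55% in size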
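Viability by ATPlite luminescence after 24 h compound treatment (up to 46 uM) at the permissive 32C. Cells are H1299 carrying p53 A138V. Scale runs from DMSO basal to 100 uM tamoxifen as full kill; AC50 from Hill fits.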
p53ts 39C tox: qHTS Screen for Compounds that Selectively Target Cancer Cells with p53 Mutations: Cytotoxicity of p53ts Cells at the Nonpermissive Temperature | H1299-p53A138V viability at 39C, ATP luminescence, 24 h | Potency, µM (highest dose often 46.1 µM), for the others: at the highest dose activity change, negative = cell killing, hits mostly cytotoxic | hit rate 1.5% among 130,000; also: % is scaled to controls: 0 for no effect and ±100 for the full control effect; nearly all actives have a fitted effect of over 55% in size
Peg3 imprint: qHTS Assay for Compounds that Induce Erasure of Genomic Imprints. mouse ES Peg3-LacZ reporter, beta-gal luminescence, 40 h. Potency, µM (doses to about 60.7 µM), inactives show at the highest dose activity change, positive = activation, hits mostly activators. hit rate 0.02% among 110,000. AID 1948, 2009
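Gelatin-coated wells received 300 freshly trypsinized female ES cells with a Peg3LacZ-Neo reporter on the maternal allele, then incubated 40 hours at 37C. BetaGlo was added for 5 minutes at room temperature before a single luminescence read.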
The depositor's hits bear a star; ? = inconclusive; . = no result given; ! = not active in a repeat; [ ] = remark or other dose. Calls follow the shape of the dose curve; as a rule, active = well fitted curve in the direction sought with a large enough effect; inconclusive = small, poorly fitted or top-dose-only effect, or another doubt; inactive = no such curve, though single readings can be large; an effect the other way counts as inactive or inconclusive. Potency is read from the fitted curve at half-maximal effect.

SMILES	p53ts 32C tox	p53ts 39C tox	Peg3 imprint
COc1ccccc1NC(=O)Nc1ccc2c(c1)OCCO2	10µM*	13µM*	-86%
COc1ccc(OC)c(-c2cc(C(=O)Nc3cnn(Cc4ccc(Cl)cc4Cl)c3)no2)c1	?	4µM*	-12%[10.9 µM]
COc1cccc(C(=O)Nc2nc3c(s2)CCCC3)c1	10µM*	13µM*	-51%[10.9 µM]
COc1cccc(C(=O)Nc2ccc(C(=O)O)cc2)c1	10%	-1%	-90%
COc1cc2cc3c4c(cc(OC)c(OC)c4c2cc1OC)CCN3C	32µM*	32µM*	-47%
CCOc1ccccc1CNc1ncnc2c1nc1n2CCCC1	-29%	.	.
CCc1cc2c(nc1CC)CCN(CC/C(C)=N/OCC[C@@H]1C=C[C@H](OC(C)=O)[C@H](COC(C)=O)O1)C2	7%[9.22 µM]	11%[9.22 µM]	.
Clc1ccc(-n2nnnc2Sc2ncnc3sccc23)cc1	?	20µM*	-39%
Cc1cc(Cl)ccc1NS(=O)(=O)c1c(C(=O)N2CCC(C)CC2)c(C)n(C)c1C	9%	-17%	-5%[10.9 µM]
CC(C)[C@H]1c2ccc(F)cc2CC[C@@]1(CCN(C)CCCc1nc2ccccc2[nH]1)OC(=O)C1CC1	.	.	-37%
CC(C)CNC(=O)N1[C@H](c2cccs2)[C@@H](C)C(=O)[C@@H](C)[C@@H]1c1cccs1	-2%	25%	-10%[10.9 µM]
c1ccc(-c2noc(-c3cccnc3)n2)nc1	13µM*	13µM*	-92%
c1ccc(Nc2ccccc2Nc2ccccn2)nc1	2%	5%	0%
CCCCCCC1C(C#N)=C(N)OC2=C1C(=O)CCC2 (configuration not stated)	13µM*	16µM*	-15%
COc1cc(OC)c2c(=O)c(-c3ccc4c(c3)OCO4)coc2c1	-20%	-18%	-22%
CCOc1ccc(NC(=O)c2sc3nc(-c4ccc(OC)cc4)cn3c2C)cc1	3%	-7%	-6%[10.9 µM]
CCOc1ccccc1NC(=O)Nc1ccccc1OCc1cc(=O)n2ccccc2n1	-8%	-18%	-1%[10.9 µM]
COc1ccc(-c2nc3cnc(Nc4cccc(OC)c4)nc3n(Cc3cccs3)c2=O)cc1	?	?	-1%
CO/N=C(/C)CCC(=O)OC[C@@H]1O[C@H](C#Cc2ccccc2)C=C[C@@H]1Oc1ccc(C)cc1	0%[9.22 µM]	-8%[9.22 µM]	.
CCOC(=O)c1c(C)[nH]c(C)c1S(=O)(=O)N1CCC(C(=O)Nc2ccc(F)cc2F)CC1	-2%	9%	-2%[10.9 µM]
COc1cccc(NC(=O)c2oc3ccccc3c2NC(=O)C(C)(C)C)c1	5%	2%	-9%
COC(=O)/C=c1/sc2nc3ccccc3n2c1=O	-28%	-4%	-80%
OCCN1CCN(CCCN2c3ccccc3Sc3ccc(Cl)cc32)CC1	16µM*!	10µM*!	-21%
Cc1cccc2c1-c1sc(C(=O)NCCCN3CCN(c4cccc(Cl)c4)CC3)cc1CO2	-3%	13µM*	-31%[10.9 µM]
Cc1ccccc1Cc1c(C)nc2nc(SCC(=O)N(C)c3ccccc3)nn2c1C	8%	-27%	-12%[10.9 µM]
SMILES	p53ts 32C tox	p53ts 39C tox	Peg3 imprint
Cc1ccc(-n2c(SCc3cccc(F)c3)nc3[nH]ncc3c2=O)cc1C	-18%	0%	-10%[10.9 µM]
O=C(Nc1nc2c(s1)C(=O)CCC2)c1ccccc1	13µM*	16µM*	-93%
O=[N+]([O-])c1cc(-c2nc(-c3ccncc3)no2)ccc1NCc1ccccc1	-5%	0%	9%[10.9 µM]
CCOc1ccc(-n2c(SCC(=O)NC3CCCCC3)nc3c([nH]c4ccccc43)c2=O)cc1	9%	1%	11%[10.9 µM]
c1ccc(CN2CCN(c3nc4ccccc4n4cnnc34)CC2)cc1	-13%	-1%	-17%
COc1ccc(C(=O)NNc2ncnc3c2cnn3-c2ccc(C)cc2C)cc1	6%	-4%	-19%[10.9 µM]
Cc1ccc(C(C)C)c(OCC(=O)Nc2cc(-c3nc4ccccc4[nH]3)ccc2C)c1	?	10µM*	-10%[10.9 µM]
CCOc1ccc(-c2cccc(NS(=O)(=O)c3ccccc3C(F)(F)F)c2)nn1	-1%	1%	10%[10.9 µM]
CCN(CC)C(=O)c1sc2c(c1C)c(=O)n(-c1ccc(OC)cc1OC)c(=O)n2CC(=O)c1ccc(Cl)cc1	21%	16%	19%[10.9 µM]
O=C(O)CSc1ccc2ccccc2n1	-2%	-1%	.
Cc1cc(C)c(S(=O)(=O)NCCc2cc3c(C)ccc(C)c3[nH]c2=O)c(C)c1	5%	-4%	-3%[10.9 µM]
